Assay results as given in PubChem BioAssay AID485317 (Broad Institute, 2010).
The campaign covered roughly 290,000 compounds. About 11,000 (3.8%) were called active.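 The calls were made as follows: active = mean replicate inhibition above about 79%, with every replicate also reaching it (limit read from the data); inconclusive = only one of the two criteria met; inactive = mean below limit and not every replicate reaching it.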 The list comes from a sample in which actives are over-represented; it also holds similar structures and randomly drawn compounds.

target: FAD-linked sulfhydryl oxidase ALR (Homo sapiens) (UniProt P55789); assay: inhibitors of human ALR sulfhydryl oxidase, primary screen, biochemical, H2O2 detection, HRP-luminol luminescence, single point (AID 485317); details: purified ALR, DTT oxidation, stronger effect = higher value, concentration not given here
Sequence (P55789 whole entry, looked up): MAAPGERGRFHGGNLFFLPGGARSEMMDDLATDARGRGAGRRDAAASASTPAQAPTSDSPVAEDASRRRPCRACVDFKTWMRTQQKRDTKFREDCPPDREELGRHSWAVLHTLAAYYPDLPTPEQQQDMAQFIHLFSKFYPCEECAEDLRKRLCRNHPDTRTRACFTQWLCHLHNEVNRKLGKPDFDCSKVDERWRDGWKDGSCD

inhibition, active:
COc1cccc(C(=O)Nc2ccc(N3CCCC3)cc2)c1 100%
CNC(=O)CN1C(=O)c2ccccc2S1(=O)=O 96.2%
C=CCc1cc(S(=O)(=O)c2ccc(O)c(CC=C)c2)ccc1O 87.7%
Cc1ccc(-c2nc(CSCC(=O)NC3CCN(Cc4ccccc4)CC3)c(C)o2)cc1 99.5%
Cc1nc2ccc(C(=O)N/N=C/c3ccc(O)cc3)cc2[nH]1 99%
CN(c1ccccc1)S(=O)(=O)c1cc(C(=O)Nc2nc3ccccc3[nH]2)ccc1Cl 94.8%
S=c1[nH]nc(Nc2ccccc2)s1 98.6%
Oc1ccccc1N1CCN(C(=S)NCc2ccccc2)CC1 96.4%
NNC(=O)COc1ccc(C2SCCS2)cc1 89.6%
CC(C)(C)C(=O)OCc1nc(-c2ccc(O)c(O)c2)cs1 99.4%
CCOc1cc(-c2nc3cc(C)ccn3c2NCC2CCCO2)ccc1O (stereo not drawn) 99.6%
COc1cc(C(=S)NCc2ccccc2)cc(Br)c1O 88.4%
Cc1cc(/C=C2\SC(=O)N(C)C2=O)c(C)n1-c1cccc(C(=O)O)c1 81.6%
C=CCSc1nnc(N2C(=O)C(O)=C(C(=O)c3ccco3)C2c2ccc(F)cc2)s1 (stereo not drawn) 98%
O=C(c1cccs1)N1CCC(c2nc3ccccc3s2)CC1 98.7%
CCCCN1C(N)=NC[C@@H]1CC1CCCCC1 98.3%

inhibition, inactive:
O=C(NCc1ccccc1)c1ccc(CNc2c(N3CCCC3)c(=O)c2=O)cc1 -1.76%
Cc1cc(C)cc(NC(=O)CSCc2cnn(-c3ccccc3)c2-n2cccc2)c1 -4.84%
O=S(=O)(c1cccc(-c2nnc3n2CCCCC3)c1)N1CCOCC1 -3.91%
CCN(/N=C/c1ccccc1)c1cc(=O)n(C)c(=O)[nH]1 -9.29%
CCOc1ccc(NC(=O)CN2CCN(CC(=O)Nc3ccc(OC)cc3)CC2)cc1 -10.2%
COc1ccc(S(=O)(=O)N2CCN(CC(=O)NCC3(N4CCOCC4)CCCCC3)CC2)cc1 -0.676%
COc1ccc(CCNC(=O)CN2C(=O)COc3ccc(S(=O)(=O)N4CCCC4)cc32)cc1OC -1.92%
O=C(/C=C/c1ccccc1[N+](=O)[O-])NCC1CCCO1 (stereo not drawn) -4.47%
O=C(CN1C(=O)CSc2ncccc21)N1CCOCC1 -36.7%
CN(C)C(=O)COC(=O)c1cccc(S(=O)(=O)N2CC3(C)CC2CC(C)(C)C3)c1 (stereo not drawn) -0.802%
C=CCNC(=O)C1CC2c3ccccc3C1c1ccccc12 (stereo not drawn) -7.82%
O=S(=O)(c1ccc(SCc2ccccc2)nc1)N1CCCCCC1 -0.984%
COc1ccccc1-n1c(SCC(=O)Nc2cccc(C(=O)O)c2)nnc1-c1ccccc1O 3.17%
C=CCn1c(CNC(=O)c2ccco2)nnc1SCC(=O)c1ccc(OC)cc1 29.4%
CC(OC(=O)c1ccccc1NCCO)C(=O)Nc1ccnn1C(C)C (stereo not drawn) -3.31%
CCc1nc(SCC(=O)Nc2ccccc2OC)n[nH]1 -18%
C=CCn1c(SCc2csc(C)n2)nc2scc(-c3ccc(C)o3)c2c1=O 16.6%
O=C(NCc1ccccc1Cl)C(=O)NCC1CCCN1S(=O)(=O)c1cccs1 (stereo not drawn) -7.66%
Cn1c(CCN2CCCC2)nc2cc(NS(=O)(=O)c3ccccc3)ccc21 -0.934%
O=C(CN1CCCC1)N1CCN(c2ccccc2)CC1 23.5%
COc1ccc(C(=O)NC(=S)NNC(=O)CCc2ccccc2)cc1 24.8%
COc1cc(C=O)c(Br)cc1OCC(=O)NCc1ccccc1 -3.31%
CN1CCC(N(C)S(=O)(=O)c2ccc(NC(=O)c3cccc(C#N)c3)cc2)CC1 -3.41%
C=CCSc1ccc(S(=O)(=O)N2CCN(C)CC2)cn1 0.831%
CN(CC(=O)NC1CCCC1)S(=O)(=O)c1cnc[nH]1 -4.3%
Cc1ccc(OCC(=O)Nc2ccccc2C(=O)NC2CC2)cc1 -2.04%
OCCCNc1nc(-c2ccccc2)c2cc(Cl)ccc2n1 -2.06%
Cc1ccccc1NC(=O)NCc1ccco1 -5.6%
COc1ccc(Br)cc1CN(C)C(=O)C1CC(=O)N(C2CCCC2)C1 (stereo not drawn) -9.84%
O=c1oc2ccccc2cc1-c1csc(Nc2ccc(O)cc2)n1 32.6%
CSc1nnc(NC(=O)c2nc(S(=O)(=O)Cc3ccc(C)cc3)ncc2Cl)s1 8.89%
O=C(NC(=S)Nc1ccc(Br)cc1F)C1CCCCC1 -2.71%
COc1ccc(Cl)cc1NC(=O)CCN1CCOCC1 -5.1%
CCCn1nc(C(=O)NNC(=O)CCOc2ccccc2OCC)c2ccccc2c1=O 16.7%
CCOC(=O)c1sc(N)c(C#N)c1COC(=O)C1=COCCO1 -1.4%
CCOC(=O)c1cccc(NC(=O)CCc2nnc3ccc(N4CCOCC4)nn23)c1 26.9%
CCOc1cccc(/C=N/NC(=S)NCCN2CCOCC2)c1O 49.2%
COC(=O)c1ccc(NC(=O)CSc2nnc(CNc3ccc(OC)cc3)n2C)cc1 -7.45%
CC1(C)CC(=O)C(CC(=O)N2CCC(Cc3ccccc3)CC2)C(=O)C1 2.75%
COC(=O)c1ccc(/C=C/c2c(-c3ccc(OC)cc3)sc3ccccc23)cc1 2.88%
Cc1cc(C(=O)CSc2nc(N)cc(=O)[nH]2)c(C)n1CCc1ccc(Cl)cc1 3.32%
COc1cccc(C(O)Cc2nc3ccccc3n2C)c1OC (stereo not drawn) 2.27%
O=C(OCc1cc(=O)n2ccsc2n1)C1(c2ccc(Cl)cc2)CC1 -1.54%
O=C(C1CC(=O)N(C2CCCCC2)C1)N1CCN(c2ccccc2)CC1 (stereo not drawn) 68.2%
Cc1ccc(F)cc1NC(=O)CSCc1c(C)noc1C 9.91%
CC(=O)Nc1cccc(C(=O)OCC(=O)NCc2cc(C)c(O)c(C)c2)c1 25.7%
CC(C)Oc1ccc(S(=O)(=O)N2CCOCC2)cc1NC(=O)C1CCCC1 0.587%
COc1ccccc1OCC(=O)OCc1cc(-c2ccco2)on1 -3.11%
COc1ccc(-n2cc(CNC3CCOCC3)c(-c3cccc(F)c3)n2)cc1 -7%
COC(=O)c1nc(NC(=O)c2ccc(Cl)cc2)n[nH]1 -3.46%
CCOC(=O)C1=C(COC(=O)[C@H](C)NS(=O)(=O)c2ccccc2F)NC(=O)NC1C (stereo partly drawn) -1.62%
CC(=O)CCC(=O)c1ccc2ccccc2c1 -2.18%
Cc1nc2c(c(C)nn2-c2ccccc2)c(C)c1C -7.19%
CCOc1ncccc1C(=O)Nc1ccc2c(c1)OCCO2 4.02%
O=C(NCCSc1ncc(-c2ccccc2)[nH]1)c1ccco1 4.62%
COc1ccc2[nH]c(=S)cc(C)c2c1 -27.6%
COc1ccc(C(=O)N(Cc2ccccc2)c2ccc(C)cc2)cc1S(=O)(=O)N1CCOCC1 18.8%
CCCCn1c(N)c(N(CCOC)C(=O)c2cccc(S(=O)(=O)N3CCCCC3)c2)c(=O)[nH]c1=O -6.18%
C=CCC[C@H](Cc1ccc(F)cc1)C(=O)OC[C@@H](Cc1c[nH]c2ccccc12)NC(=O)[C@H](CC=C)CC(=O)N[C@H](CO)Cc1ccccc1 1.04%
Cc1nc2c(-c3ccc(F)cc3)c(C)nn2c(C)c1CCC(=O)N1CCN(c2ccccn2)CC1 -13.5%
COc1ccc(/C=C2\SC(=O)N(CCC(=O)NC3CCS(=O)(=O)C3)C2=O)cc1 (stereo not drawn) -3.27%
COC(=O)c1cccc(NC(=O)c2cccc(N3C(=O)CCC3=O)c2)c1 -1.61%
CN1C(=O)[C@H]2[C@@H](/C=C/c3ccccc3)N3C(=O)CN(Cc4ccc(-c5ccccc5)cc4)C(=O)[C@@]3(C)[C@H]2C1=O 3.57%
COc1cc(SC)ccc1C(=O)NNC(=O)C1COc2ccccc2O1 (stereo not drawn) 0.292%
Cc1ccc(S(=O)(=O)NCCNC(C)c2ccc(Br)cc2)cc1 (stereo not drawn) -1.35%
COc1cccc(OC)c1C(=O)N1CCN(Cc2cccnc2)CC1 6.59%
Cc1cc(O)c(C2(O)C(=O)Nc3ccccc32)cc1C (stereo not drawn) 16.1%
Cc1cccc(NC(=O)CN2C(=O)CNC2=O)c1 -1.19%
Cc1sc2ncnc(N3CCC(C(=O)Nc4nc5ccc(Cl)cc5s4)CC3)c2c1C -1.15%
O=C(COC(=O)c1cc(=O)[nH]c2ccccc12)NCc1cccc(Cl)c1 1.99%
CCC1(C)NC(=O)N(CC(=O)N2CCN(c3cccc(Cl)c3)CC2)C1=O (stereo not drawn) 1.58%
Cn1c(N)c(C(=O)COC(=O)c2cccc(S(=O)(=O)N3CCOCC3)c2)c(=O)n(C)c1=O -2.97%
